Test results published in PubChem BioAssay (NCATS).
Inconclusive results are not listed. Where a call stands in place of a potency, no number is given. The source made the active and inactive calls. Unless noted, the call rests on the fitted dose curve.

Legend:
[1] = Inducers of the Endoplasmic Reticulum Stress Response (ERSR) in human glioma: Validation (AID 504836; active means well fitted curve in the direction sought with a large enough effect)
How it was run: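 ERSR induction read as luciferase luminescence (Bright-Glo, 10 min at room temperature) in stably transfected human U87-MG glioma cells exposed to compounds for 16 h, using GRP78 as sensor.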

[2] = qHTS for Inhibitors of the Functional Ribonucleoprotein Complex (vRNP) of Lassa (LASV) Arenavirus: LASV Primary Screen - GLuc reporter signal (AID 1347082; calls by dose curve; tested in HEK293 reporter line; further: nearly all actives have a fitted effect of over 60% in size; further: potency means the concentration at half of the fitted maximal effect)
[3] = qHTS for Inhibitors of the Functional Ribonucleoprotein Complex (vRNP) of Lassa (LASV) Arenavirus: Viability assay - alamar blue signal for LASV Primary Screen (AID 1347083; calls by dose curve; tested in HEK293 reporter line; further: nearly all actives have a fitted effect of over 80% in size; further: potency means the concentration at half of the fitted maximal effect)
[4] = qHTS for Inhibitors of the Functional Ribonucleoprotein Complex (vRNP) of Lymphocytic Choriomeningitis Arenaviruses (LCMV): Viability assay - alamar blue signal for LCMV Primary Screen (AID 1347085; calls by dose curve; tested in HEK293 reporter line; further: nearly all actives have a fitted effect of over 80% in size)
[5] = molecular target: Nucleoprotein (Lymphocytic choriomeningitis virus (strain Armstrong)) (UniProt P09992); experiment: qHTS for Inhibitors of the Functional Ribonucleoprotein Complex (vRNP) of Lymphocytic Choriomeningitis Arenaviruses (LCMV): LCMV Primary Screen - GLuc reporter signal (AID 1347086); further: nearly all actives have a fitted effect of over 70% in size; further: potency means the concentration at half of the fitted maximal effect
Sequence of Nucleoprotein (Lymphocytic choriomeningitis virus (strain Armstrong)) (P09992 whole entry, looked up): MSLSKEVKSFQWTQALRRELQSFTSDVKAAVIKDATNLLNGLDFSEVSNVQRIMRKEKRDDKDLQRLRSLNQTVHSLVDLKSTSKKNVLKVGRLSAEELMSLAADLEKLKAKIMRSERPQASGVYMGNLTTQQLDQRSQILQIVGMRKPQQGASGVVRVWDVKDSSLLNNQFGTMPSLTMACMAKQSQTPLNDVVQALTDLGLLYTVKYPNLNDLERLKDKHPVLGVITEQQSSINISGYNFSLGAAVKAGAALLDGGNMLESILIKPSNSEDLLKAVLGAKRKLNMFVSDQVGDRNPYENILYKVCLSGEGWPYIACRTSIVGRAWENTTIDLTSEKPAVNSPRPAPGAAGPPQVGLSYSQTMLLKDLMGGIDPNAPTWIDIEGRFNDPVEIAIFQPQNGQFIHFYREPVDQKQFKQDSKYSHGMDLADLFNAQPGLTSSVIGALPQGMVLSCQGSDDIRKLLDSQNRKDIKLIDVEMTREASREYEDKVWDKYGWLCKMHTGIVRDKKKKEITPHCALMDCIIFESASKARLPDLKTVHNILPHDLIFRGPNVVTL

[6] = Primary qHTS to identify inhibitors of SARS-CoV-2 cell entry (AID 1645846); conditions: activity change, negative = inhibition: at 57.1 µM (top of the series) unless noted; further: nearly all actives have a fitted effect of over 45% in size; further: potency means the concentration at half of the fitted maximal effect
How it was run: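 Inhibition of spike-mediated entry was scored in human ACE2-transfected Expi293F cells. Particles were MLV-pseudotyped with Wuhan-Hu-1 S carrying a 19-aa C-terminal deletion; signal was luciferase after two days, scaled between spike PP and fusion-protein-free PP.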

[7] = Cytotoxicity counterscreen for inhibitors of SARS-CoV-2 cell entry (AID 1645845); further: nearly all actives have a fitted effect of over 50% in size
How it was run: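 48 h compound treatment (after 1 h preincubation), HEK293-ACE2 cells, 37 C/5% CO2; ATP luminescence endpoint; normalized to cell wells and media blanks.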

| SMILES | outcome [1] | Potency [2] | Potency [3] | Potency [4] | Potency [5] | Potency [6] | Potency [7] | activity change, negative = inhibition [6] |
| --- | --- | --- | --- | --- | --- | --- | --- | --- |
| c1ccc(C(NCCNC(c2ccccc2)c2ccccc2)c2ccccc2)cc1 | inactive | inactive | inactive | inactive | – | – | – | – |
| OC[C@H]1O[C@@H](n2cnc3c(NC4CCCC4)ncnc32)[C@H](O)[C@@H]1O | inactive | inactive | inactive | – | inactive | – | – | – |
| COc1cc(O)c2c(c1)C1OC1C[C@H](O)[C@H](O)C(=O)C=CC[C@H](C)OC2=O (some centres not stated) | – | 34.3 µM (active) | 38.5 µM (active) | – | 34.3 µM (active) | 35.5 µM (active) | – | – |
| COc1cc(C(=O)N2CCC(N3CCN(C)CC3)CC2)ccc1Nc1ncc2c(n1)N(C)c1ccccc1C(=O)N2C | – | inactive | 17.2 µM (active) | – | 10.9 µM (active) | 31.6 µM (active) | – | – |
| Cc1ccc2nc(NC(=O)CSc3nc4c(c(=O)n3-c3ccccc3)SCC4)sc2c1 | – | 19.3 µM (active) | 17.2 µM (active) | – | 8.63 µM (active) | – | inactive | -16.9% |
| O=C(O)CCCCCC(=O)NN=C1CCCC1 | – | inactive | inactive | – | – | – | inactive | -16.8% |
| O=C1NC(O)CCN1[C@@H]1O[C@H](CO)[C@H](O)[C@H]1O (some centres not stated) | – | inactive | inactive | – | – | – | inactive | -26.7% |
| CN(C(Cc1ccc(OS(=O)(=O)c2cccc3cnccc23)cc1)C(=O)N1CCN(c2ccccc2)CC1)S(=O)(=O)c1cccc2cnccc12 (configuration not stated) | – | 13.7 µM (active) | 21.7 µM (active) | – | – | – | inactive | – |
